The nature of assay [1]: qHTS assay to identify small molecule antagonists of the estrogen related receptor (ERR) signaling pathway from Tox21 library - cell viability counter screen (AID 1224834). Note: nearly all actives have a fitted effect of over 30% in size. In short, it runs like this: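 Counter screen run in ERR cells (2,000 cells/well): cells pre-incubated 6 h, then treated with compounds for 17.5 h at 37 C. Fluorescence was read 30 min after CellTiter-Fluor addition.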

The target of assay [2] is Luciferin 4-monooxygenase (Photinus pyralis) (UniProt P08659). Nature of the assay: qHTS assay to identify small molecule inhibitors of firefly luciferase (AID 1224835). Note: nearly all actives have a fitted effect of over 25% in size. Note: potency is the fitted concentration of half-maximal effect. Summed up:
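Inhibition of purified Photinus luciferase is measured by luminescence. Substrate levels (D-luciferin, ATP) sit at their KM values. Each compound is tested in a concentration series.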

Assay [3] can be described thus: qHTS assay to identify small molecule agonists of the constitutive androstane receptor (CAR) signaling pathway - cell viability counter screen (AID 1224836). Note: nearly all actives have a fitted effect of over 45% in size. In short, it runs like this:
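Compound titrations (15 concentrations) went onto HepG2-CYP2B6-hCAR cells 4 h after seeding, alongside PK11195 at a final 0.75 uM; a 23 h, 37 C/5% CO2 incubation preceded CellTiter-Fluor viability measurement.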
For orientation: Quantitative high-throughput screening tests each substance at several concentrations.

Assay [4] deals with Nuclear receptor subfamily 1 group I member 3 (Homo sapiens) (UniProt Q14994). Nature of the assay: qHTS assay to identify small molecule antagonists of the constitutive androstane receptor (CAR) signaling pathway (AID 1224838). Note: nearly all actives have a fitted effect of over 40% in size. Summed up: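 Inhibition of CITCO-driven (50 nM final) CYP2B6 reporter expression is measured in HepG2 cells stably carrying hCAR. Fifteen compound concentrations are applied for 24 h at 37 C, followed by luciferase luminescence.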
Nuclear receptor subfamily 1 group I member 3 (Homo sapiens), sequence (Q14994 whole entry, looked up): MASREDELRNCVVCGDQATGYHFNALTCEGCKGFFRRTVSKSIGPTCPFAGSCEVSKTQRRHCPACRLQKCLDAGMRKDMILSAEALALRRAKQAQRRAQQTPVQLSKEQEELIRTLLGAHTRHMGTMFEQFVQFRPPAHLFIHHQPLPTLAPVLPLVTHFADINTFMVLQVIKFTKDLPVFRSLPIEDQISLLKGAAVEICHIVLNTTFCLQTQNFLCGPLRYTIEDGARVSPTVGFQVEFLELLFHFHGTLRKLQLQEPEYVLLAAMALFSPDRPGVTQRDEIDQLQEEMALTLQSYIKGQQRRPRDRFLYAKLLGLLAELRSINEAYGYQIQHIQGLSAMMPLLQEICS

For assay [5] the target is unchanged. Nature of the assay: qHTS assay to identify small molecule agonists of the constitutive androstane receptor (CAR) signaling pathway (AID 1224839). Note: nearly all actives have a fitted effect of over 15% in size. Note: potency is the fitted concentration of half-maximal effect. Summed up: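 In this screen, CAR-driven CYP2B6 promoter activity is measured by luminescence in HepG2-CYP2B6-hCAR cells after 24 h with test compounds and 0.75 uM PK11195 (final concentration).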
Assay [6] in a line: qHTS assay to identify small molecule antagonists of the estrogen related receptor signaling pathway with the pleiotropic PPARgamma coactivator (PGC) from Tox21 10K library (AID 1224841; call rule not given here; note: actives are mostly falling curves and most rising ones were filed inactive; nearly all actives have a fitted effect of over 50% in size). Summed up: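 One-Glo luminescence, measured after half an hour at room temperature, quantified reporter output of PGC/ERR cells. These had been plated at 2,000 per well, incubated 6 h, dosed with compounds in DMSO, then kept 18 h at 37 C.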

Assay [7] in a line: qHTS assay to identify small molecule agonists of the estrogen related receptor signaling pathway with the pleiotropic PPARgamma coactivator (PGC) from Tox21 10K library (AID 1224842). Note: nearly all actives have a fitted effect of over 15% in size. Summed up:
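Luminescence from One-Glo (30 min, room temperature) measured after PGC/ERR cells had 18 h at 37 C with pinned compound (23 nL in DMSO). Cells had been seeded at 2,000 per well and pre-incubated 6 h.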

Assay [8] has as its target Thyrotropin receptor (Homo sapiens) (UniProt P16473). Nature of the assay: qHTS assay to identify small molecule agonists of the thyroid stimulating hormone receptor (TSHR) signaling pathway (AID 1224843; calls by dose curve; note: nearly all actives have a fitted effect of over 45% in size). In short, it runs like this: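 A cell-based cAMP HTRF format was run in TSHR-transfected HEK293 cells, 800 per well. Treatment: 30 min, room temperature. Detection: 1 h with labelled cAMP and anti-cAMP cryptate. Concentration-response over 15 points, three replicates.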

The nature of assay [9]: qHTS assay to identify small molecule agonists of the hypoxia (HIF-1) signaling pathway - cell viability counter screen (AID 1224844; calls by dose curve; note: nearly all actives have a fitted effect of over 50% in size). Summed up: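 In this counter screen, HRE-bla ME-180 cell viability after 17 hrs of compound exposure at 37C was read by CellTiter-Glo luminescence, multiplexed with the beta-lactamase reporter measurement.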
A short description of assay [10]: qHTS assay to identify small molecule agonists of H2AX (AID 1224845; active = well fitted activation curve with a large enough effect in the signal ratio in the repeat runs, not every such curve was filed as active; the % refers to the signal ratio). In short, it runs like this:
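Phospho-H2AX Ser139 measured by HTRF (ex 320 nm; em 665 and 620 nm) after 24 hr antibody incubation. Compounds, 15 concentrations, 0.76% DMSO, were applied to CHO-K1 cells for 3hr at 37C before lysis.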

A short description of assay [11]: qHTS assay to identify small molecule agonists of the hypoxia (HIF-1) signaling pathway (AID 1224846; active = well fitted activation curve with a large enough effect in the signal ratio in the repeat runs, not every such curve was filed as active; the % refers to the signal ratio). In short, it runs like this: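 ME-180 HRE-bla reporter cells; compounds in DMSO, 17 h at 37C; read-out beta-lactamase via CCF4-AM FRET.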
Assay [12] is described as follows: qHTS assay to identify small molecule agonists of H2AX - cell viability counter screen (AID 1224847; calls by dose curve; note: top concentration of the series differs between compounds; nearly all actives have a fitted effect of over 30% in size). Summed up:
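Read-out: CellTiter-Glo luminescence, 30 min RT. Cells: wild-type CHO-K1, 1000/well, 10% FBS, plated overnight at 37C. Treatment: 15 concentrations, 3 hr, 37C, 0.76% DMSO.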

Assay [13] can be described thus: qHTS assay to identify small molecule agonists of the estrogen related receptor (ERR) signaling pathway from Tox21 library (AID 1224849; calls by dose curve; note: nearly all actives have a fitted effect of over 15% in size). The following applies: ERR reporter cell line, ONE-Glo luciferase, 18 h. In short, it runs like this:
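Luciferase activity in ERR pathway reporter cells served as the agonist readout; exposure lasted 18 h at 37 C, with ONE-Glo detection after 30 min at room temperature.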

Assay [14] can be described thus: qHTS RealTime-Glo MT Cell Viability Assay in HepG2 cells - 24 hour (AID 1224867). Note: nearly all actives have a fitted effect of over 50% in size. In short, it runs like this: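 Cell number in HepG2 cultures estimated from NanoLuc luminescence generated by metabolic reduction of a prosubstrate by living cells. The homogeneous, nonlytic format allowed repeated reads at 0, 8, 16, 24, 32 and 40 h of compound exposure.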
A short description of assay [15]: qHTS RealTime-Glo MT Cell Viability Assay in HEK293 cells - 32 hour (AID 1224868). Note: top concentration of the series differs between compounds; nearly all actives have a fitted effect of over 50% in size. In short, it runs like this:
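Homogeneous bioluminescent viability format in HEK293 cells (600 cells/well). Following 5 h at 37 C/5% CO2, 23 nL compound was pintooled; the signal was measured repeatedly during 40 h incubation.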

The nature of assay [16]: A CellTox Green Cytotoxicity Assay to monitor cytotoxicity in HEK293 cells - 0 hour (AID 1224869). Note: nearly all actives have a fitted effect of over 50% in size. Summed up: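 Real-time, in one plate: 600 HEK293 cells/well with dead-cell DNA dye, pinned compound after 5 h, 37 C incubation over 40 h; viable cells give no appreciable fluorescence.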
The nature of assay [17]: qHTS assay to identify small molecule antagonists of the estrogen related receptor signaling pathway with the pleiotropic PPARgamma coactivator (PGC) from Tox21 10K library - cell viability counter screen (AID 1224840; active = well fitted cell-killing curve with a large enough effect in the repeat runs, not every such curve was filed as active; note: nearly all actives have a fitted effect of over 40% in size). Summed up: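 Readout: fluorescence intensity from CellTiter-Fluor after 30 min at 37 C/5% CO2. Preceded by 17.5 h treatment of PGC/ERR cells with DMSO-dissolved compounds, added 6 h post-seeding.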

The nature of assay [18]: qHTS assay to identify small molecule antagonists of the estrogen related receptor (ERR) signaling pathway from Tox21 library (AID 1224848). Note: nearly all actives have a fitted effect of over 50% in size. Summed up:
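ERR cell line, 2,000 cells/well. 6 h settle, then compound (DMSO) added; 18 h at 37 C; ONE-Glo luminescence after 30 min RT.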

Assay [19] in a line: qHTS assay to identify small molecule antagonists of the constitutive androstane receptor (CAR) signaling pathway - cell viability counter screen (AID 1224837). Note: nearly all actives have a fitted effect of over 45% in size. Summed up: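 CITCO at 50 nM final was added alongside compounds (15 concentrations) to double-stable hCAR/CYP2B6-2.2kb HepG2 cells. Following 23 hr at 37 C, cell viability was quantified by CellTiter-Fluor fluorescence intensity.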

Each structure is given as a SMILES string. Where “and” joins values, the source holds several entries; their conditions need not be identical. Equal entries are not always repeated. Records with an inconclusive call do not appear. A structure can be active in one record and inactive in another. Calls of active or inactive are those of the source. Unless noted, calls come from the whole dose curve; as a rule, active = well fitted curve in the direction sought with a large enough effect in the repeat runs; inconclusive = weak or mixed curves; inactive = no such curve, though single readings can be large; an effect the other way counts as inactive or inconclusive.
% is set by controls: 0 for no effect and ±100 for the full control effect.

Luciferin 4-monooxygenase (Photinus pyralis), sequence (P08659 whole entry, looked up): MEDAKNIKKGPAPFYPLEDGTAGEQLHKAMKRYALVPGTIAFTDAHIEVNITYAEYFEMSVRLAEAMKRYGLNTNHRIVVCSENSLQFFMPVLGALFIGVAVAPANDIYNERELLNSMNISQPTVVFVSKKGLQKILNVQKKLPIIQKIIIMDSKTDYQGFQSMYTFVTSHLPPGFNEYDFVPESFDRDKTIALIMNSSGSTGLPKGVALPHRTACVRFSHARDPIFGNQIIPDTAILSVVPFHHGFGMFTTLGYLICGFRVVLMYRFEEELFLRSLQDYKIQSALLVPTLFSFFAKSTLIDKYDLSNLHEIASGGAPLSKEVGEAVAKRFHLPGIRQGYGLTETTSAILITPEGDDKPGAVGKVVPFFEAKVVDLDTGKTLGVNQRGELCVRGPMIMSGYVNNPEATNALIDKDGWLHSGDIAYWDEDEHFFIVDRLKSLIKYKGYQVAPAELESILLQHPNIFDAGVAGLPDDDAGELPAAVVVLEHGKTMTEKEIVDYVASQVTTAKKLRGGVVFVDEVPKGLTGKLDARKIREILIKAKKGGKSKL
Thyrotropin receptor (Homo sapiens), sequence (P16473 whole entry, looked up): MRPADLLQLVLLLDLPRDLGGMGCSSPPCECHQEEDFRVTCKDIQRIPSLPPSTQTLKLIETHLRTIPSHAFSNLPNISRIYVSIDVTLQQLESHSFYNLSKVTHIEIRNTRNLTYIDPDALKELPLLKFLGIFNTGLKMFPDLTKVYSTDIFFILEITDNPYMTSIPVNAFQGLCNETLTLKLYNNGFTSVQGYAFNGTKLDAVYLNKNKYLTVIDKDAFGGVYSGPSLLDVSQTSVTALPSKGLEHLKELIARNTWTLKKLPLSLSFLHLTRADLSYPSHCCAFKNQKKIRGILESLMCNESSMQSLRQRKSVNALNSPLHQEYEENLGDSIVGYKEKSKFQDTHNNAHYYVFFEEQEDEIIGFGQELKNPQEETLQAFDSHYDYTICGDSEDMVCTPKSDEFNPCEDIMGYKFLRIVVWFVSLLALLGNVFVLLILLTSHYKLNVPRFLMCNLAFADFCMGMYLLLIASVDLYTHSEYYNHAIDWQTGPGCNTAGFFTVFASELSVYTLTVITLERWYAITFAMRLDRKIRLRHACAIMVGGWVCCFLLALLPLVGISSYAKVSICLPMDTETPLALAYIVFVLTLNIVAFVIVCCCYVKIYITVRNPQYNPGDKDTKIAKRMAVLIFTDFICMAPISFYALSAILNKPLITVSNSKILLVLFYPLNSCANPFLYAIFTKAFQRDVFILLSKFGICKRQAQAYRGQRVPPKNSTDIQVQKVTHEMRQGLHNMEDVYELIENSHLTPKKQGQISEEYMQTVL

In the case of `CCOc1ccc(N)cc1`, the Potency result in assay [1], in assay [3], in [4], in assay [5], in [6] and in [7] was “inactive” in each case. Moreover, the Potency entry in [8], in assay [9], in assay [10], in [12], in [15] and in [16] was “inactive” in each case. The Potency result in assay [2] is “inactive and 79.6 µM (active)”. Also, the molecule was classed as inactive in assay [11] and in [14]. Moreover, in assay [13] (at 92.4 µM (top of the series)), the activity change, positive = activation was -23.9% (inactive) and -14.2% (inactive).
Regarding `O=C(O)Cc1ccccc1`, the Potency entry in [1], in assay [2], in [3], in assay [4], in [5] and in assay [17] was “inactive” in each case. Further, the Potency entry in [6], in [7], in assay [9], in [10], in assay [18] and in assay [15] was “inactive” in each case. Moreover, the Potency entry in assay [16] was “inactive”. Besides, the call in assay [11] and in [14] was inactive. Also, the activity change, positive = activation is -0.0869% (inactive) in [13] (at 42.5 µM (top of the series)) and -3.48% (inactive) in [13] (at 92.4 µM (top of the series)).
As for `C=CC(=O)OCC(CC)CCCC` (stereo not drawn), the Potency entry in assay [1], in assay [3], in assay [19], in assay [4], in [5] and in assay [6] was “inactive” each time. Besides, the Potency result in assay [7], in assay [8], in assay [10], in assay [12], in [18] and in assay [15] was “inactive” throughout. The Potency result in assay [16] was “inactive”. Further, the call in [11] and in assay [14] was inactive. For the same molecule, the activity change, positive = activation in assay [13] (at 92.4 µM (top of the series)) was 0.98% (inactive) and -12% (inactive).
Consider `CCNc1nc(Cl)nc(NC(C)C)n1`, for which the Potency entry in assay [1], in [2], in assay [3], in assay [6], in assay [7] and in assay [8] was “inactive” throughout. The Potency entry in assay [10], in assay [12], in [18], in [15] and in assay [16] was “inactive” throughout. Further, the outcome in [11] and in assay [14] was inactive. Further, the activity change, positive = activation in assay [13] (at 92.4 µM (top of the series)) is -5.74% (inactive) and -1.44% (inactive).
In the case of `NNc1ccccc1`, the Potency result in assay [2], in assay [3], in [19], in [4], in [8] and in assay [10] was “inactive” each time. Further, the Potency result in assay [15] and in assay [16] was “inactive” each time. In addition, in [5], the Potency was 48 µM (active) and 68.5 µM (active). For the same molecule, the call in assay [11] and in assay [14] was inactive.
In the case of `COc1nc(NC(C)C)nc(NC(C)C)n1`, the Potency entry in [1], in [2], in assay [3], in assay [4], in assay [5] and in assay [6] was “inactive” in each case. The Potency result in assay [7], in [8], in assay [10], in [18], in assay [15] and in assay [16] was “inactive” throughout. Moreover, the result in assay [11] and in assay [14] was inactive. In [13] (at 92.4 µM (top of the series)), the activity change, positive = activation was 1.12% (inactive) and 6.24% (inactive).
Take `COS(=O)(=O)OC`: the Potency result in assay [1], in assay [2], in assay [3], in assay [10] and in assay [15] was “inactive” in each case. Also, the result in assay [11] and in [14] was inactive.
Consider `COP(=S)(OC)SCN1C(=O)c2ccccc2C1=O`, for which the Potency entry in [1], in assay [3], in assay [8], in [10], in assay [12] and in [15] was “inactive” in each case. Further, in [16], the Potency result was “inactive”. In [2], the Potency is 71.5 µM (active) and 63.3 µM (active) and inactive. Besides, the call in assay [11] and in assay [14] was inactive.
For `C/C=C/c1ccc2c(c1)OCO2`, the Potency result in [1], in assay [2], in assay [3], in [4], in assay [5] and in [8] was “inactive” each time. Besides, the Potency result in assay [9], in [10], in [12] and in assay [15] was “inactive” in each case. Moreover, the molecule was classed as inactive in [11] and in assay [14].

The values above are taken from PubChem BioAssay (Tox21).
